# Data: PubChem BioAssay AID1345085 (National Center for Advancing Translational Sciences (NCATS), 2018)
# Records with an inconclusive call do not appear. Activity calls are given as the source filed them. Calls follow the shape of the dose curve; as a rule, active = well fitted cell-killing curve with a large enough effect; inconclusive = small, poorly fitted or top-dose-only effect, or effect the other way; inactive = no such curve, though single readings can be large or run the other way.
# Tested on: CASKI
# Assay: Confirmatory qHTS for gynecologic anti-cancer compounds from libraries of approved drugs and bioactive compounds; also: nearly all actives have a fitted effect of over 55% in size
# Settings: gynecologic cancer cell panel viability, ATPlite luminescence, 48 h; series mostly up to 57.6 µM; activity change, negative = viability loss: at the top concentration
# Method in brief: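 ATP-based luminescent viability (ATPlite) after 48 h drug treatment at 37 °C, 5% CO2, across 57.5 uM–0.977 nM in 1:3 steps. Cells seeded at 1,000 per well 16 h beforehand; IC50 values computed, HEK 293T as selectivity control.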
# % is scaled to controls: 0 for no effect and ±100 for the full control effect; potency is read from the fitted curve at half-maximal effect.
SMILES,Potency,"activity change, negative = viability loss"
C/C=C(/C)C(=O)O[C@H]1C(C)=C2[C@H]([C@@H]1OC(=O)CCCCCCC)[C@@](C)(OC(C)=O)C[C@H](OC(=O)CCC)[C@@]1(O)[C@H]2OC(=O)[C@@]1(C)O,34.3 µM (active),–
O=C(O)Cc1ccccc1,–,-0.845% (inactive)
CCN1CCN(C(=O)Cc2ccc(Nc3ncc(F)c(Nc4ccc(C(=O)Nc5ccccc5Cl)cc4)n3)cc2)CC1,–,4.94% (inactive)
C=C(C)[C@H]1Cc2c(ccc3c2O[C@@H]2COc4cc(OC)c(OC)cc4[C@@H]2C3=O)O1,0.109 µM (active),–
C[C@]12CC[C@H]3[C@@H](CCC4=CC(=O)CC[C@@H]43)[C@@H]1CC[C@@H]2OC(=O)CCc1ccccc1,–,-1.32% (inactive)
CCOc1ccccc1-n1c(C(C)N2CCN(C(=O)COc3ccc(Cl)cc3)CC2)nc2ccccc2c1=O (centres undefined),–,-12.3% (inactive)
CCC(=O)O[C@H]1CC[C@H]2[C@@H]3CCC4=CC(=O)CC[C@]4(C)[C@H]3CC[C@]12C,–,-19.4% (inactive)
C[C@H]1CCC/C=C/C2C[C@H](O)C[C@H]2[C@H](O)/C=C/C(=O)O1 (some centres undefined),0.611 µM (active),–
Cc1sc2c(c1C)C(c1ccc(Cl)cc1)=NC(CC(=O)OC(C)(C)C)c1nnc(C)n1-2 (centres undefined),7.69 µM (active),–
